HSF1 activator: HSF-1 activators, primary screen, NIH3T3-HGL cells, MG132 stress, luminescence, single point; NIH3T3-HGL HSF-1 luciferase reporter, 8 h; 100% = twice DMSO control signal; activation, % at 9 µM; actives 1.7% (n = 300,000); AID 504408, 2011;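 active means mean replicate activation of at least 50% with a set share of replicates each reaching 50%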;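 further: 0% = median of the neutral control wells and 100% = twice that signal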
Hsp70 activator: Hsp70 transcriptional activators, primary screen, cell-based, HeLa, Hsp70 promoter luciferase, luminescence, 10 µM. activation, % at 10 µM. actives 0.04% (n = 200,000). HeLa Hsp70 promoter luciferase reporter; scaled: vehicle 0, proteasome-inhibitor control 100%;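 active means activation above the mean across all tested compounds plus 3 SD, cutoff set per campaign, cut at about 5.5% in these data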;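 further: 100% = MG132 at 30 µM as the positive control and 0% = DMSO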
NALP1 yeast inh: NALP1 inflammasome inhibitors in reconstituted yeast, colorimetric, S. cerevisiae, triplicate retest | actives 0.61% (n = 280,000) | AID 2071, 2009 | inhibition, % at 10 µM | S. cerevisiae NALP1/ASC/caspase-1 growth, X-gal OD620, 72 h; in the data active means inhibition mostly above about 24%, no sharp cut-off; inactive means mostly below about 32%
HSP90 refold inh: HSP90 inhibitors, primary screen, cell lysate, luminescence. inhibition, % at 5.6 µM. AID 1789, 2009. actives 0.91% (n = 290,000). Heat shock protein HSP 90 (rabbit reticulocyte lysate; luciferase refolding). Rabbit reticulocyte lysate, luciferase refolding luminescence, 3 h;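 active means inhibition above the screen-wide mean plus 3 SD, computed separately per campaign, cut at about 16% in these data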;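 further: 0% = DMSO wells and 100% = 60 µM geldanamycin wells; inhibitors lower the luminescence because luciferase stays unfolded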
HSF1 inh: HSF1 inhibitors in luciferase reporter cells, primary screen, cell-based, NIH3T3, luminescence; NIH3T3-HGL HSE-luciferase, MG132-induced, luminescence 8 h; hits give low values; activity change, negative = inhibition, % at 7.5 µM (by protocol); actives 0.77% (n = 300,000);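 active means more than half of replicate wells show activity change below -50%, luminescence cut by over half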;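 further: luciferase reports HSF-1 transcriptional activity via heat shock element; 0% = median of DMSO wells and -100% = zero luminescence signal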
pCIP destab: p/CIP-EGFP fusion destabilizers, primary screen, fluorescence, F442A cells; Q05BA5; actives 0.01% (n = 290,000); 16 h; decrease of EGFP signal, % at 10 µM;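 active means EGFP signal decrease of at least 30% at 10 µM or well 3 SD below plate mean, unless failing retest; inactive means the rest, including hits failing retest or dose response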
Numbers without * were called inactive; nt = no result given. Rows were chosen to be rich in hits. Some 3.8% of all compounds tested hit in one or more screens of this group.

SMILES	HSF1 activator	Hsp70 activator	NALP1 yeast inh	HSP90 refold inh	HSF1 inh	pCIP destab
CC1(OC(=O)c2cccs2)C(=O)C=C2C=C3CCCN3C=C2C1=O (stereo not drawn)	-14	nt	nt	nt	-5	-6
C/C(=N\OCC(=O)Nn1c(=O)[nH]c2ccccc2c1=O)c1cccs1	-68	0	-18	-1	-58*	6
COCc1cc(C)nc(SCC(=O)Nc2ccc3c(c2)OCCO3)c1C#N	39	nt	19	4	6	-8
Cc1cc(SCc2ccc([N+](=O)[O-])cc2)nc(=O)[nH]1	69*	nt	24	-1	34	-3
CC(C)(C)C1CCc2[nH]c3ccccc3c(=O)c2C1 (stereo not drawn)	23	0	-3	5	0	3
CCSc1nc(-c2ccccc2)nc(C(Cl)Cl)n1	57*	0	-4	-2	42	-5
CCC1C(=O)NCCN1C(=O)c1cccc(OC2CCN(S(=O)(=O)N(C)C)CC2)c1 (stereo not drawn)	14	nt	20	-6	9	-9
O=c1[nH]c(C2CCN(S(=O)(=O)c3cccc([N+](=O)[O-])c3)CC2)nc2c1nnn2Cc1ccccc1	61*	nt	-2	3	27	-5
O=C(O)c1ccc(-n2c(O)c(C=C3N=c4ccccc4=N3)sc2=S)cc1	23	nt	-2	-2	16	7
CCCC(c1nnnn1C(C)(C)CC)N(Cc1ccco1)Cc1cc2ccc(OC)cc2[nH]c1=O (stereo not drawn)	57*	0	13	6	23	-8
S=C(NCCSCc1c(Cl)cccc1Cl)Nc1ccccc1	nt	0	10	3	nt	-16
Cc1cc(N2CCN(C)CC2)nc2ccc(NC(=O)c3ccc(Br)o3)cc12	15	0	38*	5	13	-10
N#Cc1ccccc1CSc1nnc(-c2ccncc2)o1	60*	nt	15	3	25	-13
O=C(NC(=S)Nc1ccccc1Br)C1CC1	-4	nt	4	-2	4	-10
O=C(Nc1ccc2c(c1)OCO2)c1cccc(F)c1	17	1	2	-3	14	-2
COc1ccc2oc(C(=O)N3CCN(C(c4ccccc4)c4ccccc4)CC3)c(C)c2c1	-26	nt	nt	nt	-6	nt
COc1cccc(C(=O)NC(C)c2ccc(-c3ccccc3)cc2)c1OC (stereo not drawn)	17	nt	16	3	1	-26
O=C(c1ccco1)N1CCc2[nH]nc(-c3ccccc3)c2C1	-15	nt	17	2	5	-8
Nc1ccccc1N=Cc1ccc(-c2cccc(Cl)c2)o1	55*	0	7	0	26	0
CN1CCN(C(=O)c2cc3cc(F)ccc3[nH]2)CC1	-5	nt	10	-1	1	-5
Cn1c(CN2CCOCC2)nnc1SCc1cccc(F)c1	nt	0	26	-9	nt	-8
O=C(NCc1ccc(F)cc1)c1cnn2ccccc12	17	0	-16	1	13	-23
CC1=NNC(=O)C1CCC(=O)N/N=C/C(Br)=C/c1ccccc1 (stereo not drawn)	88*	0	20	-3	67	-19
Cc1ccsc1/C=C1/SC(N2CC(C)OC(C)C2)=NC1=O (stereo not drawn)	52*	0	10	-1	25	-15
CCOC(=O)Cc1c(C)nc2c(-c3ccc(OC)cc3)c(C)nn2c1C	2	0	43*	-3	-8	7
SMILES	HSF1 activator	Hsp70 activator	NALP1 yeast inh	HSP90 refold inh	HSF1 inh	pCIP destab
COc1ccccc1OCC(=O)NCCSCc1ccccc1Cl	27	0	51*	0	16	-1
CCCOCc1ccc(O)c2ncccc12	-48	nt	nt	0	-42	-7
CN(CC(=O)Nc1ccccc1C(F)(F)F)C(=O)CSCc1ccc(Cl)c(Cl)c1	4	nt	nt	nt	1	nt
COC(=O)CCN1CCc2cc(N=Nc3ccc([N+](=O)[O-])cc3)ccc21	-58	nt	nt	0	-63*	-2
CC(C)Nc1nc(NNc2nc(Cl)nc(NC(C)(C)C)n2)nc(NC(C)C)n1	4	nt	1	5	1	-9
O=S1(=O)CC(O)C(N=Nc2c(O)n(Cc3ccccc3)c3ccccc23)C1 (stereo not drawn)	-7	nt	-3	2	1	-9
S=C(NCCc1ccccc1)NN=C1CCCCCC1	67*	0	-24	-4	46	-11
Cc1cccc(C(=O)NC(=S)NNC(=O)c2ccccc2Cl)c1	-89	0	-3	0	-86*	-4
CN1CCN(c2ccc(CNS(=O)(=O)Cc3ccc(Cl)cc3)cc2)CC1	-3	nt	21*	13	-2	-20
Cc1ccccc1-c1nc2sc3c(c2c(=O)o1)CCC3	10	0	2	1	-1	-8
Cc1cccc2sc(NNC(=O)C3COc4ccccc4O3)nc12 (stereo not drawn)	-90	0	34	-4	-87*	-12
O=C(CN1C(=O)NC2(CCCC2)C1=O)Nc1ccc(Cl)cc1C(F)(F)F	3	nt	2	0	-5	-15
CCOc1ccccc1NC(=O)/C=C/C(N)=O	14	0	54*	1	19	-11
CN1CCN(C(=S)Nc2ccc(Cl)c(Cl)c2)CC1	-6	0	48*	3	0	-6
CCOc1ccccc1/C=C/c1onc(C)c1S(=O)(=O)N1CCC(C(=O)N2CCCCCC2)CC1	30	nt	27	0	14	-2
COC(=O)c1ccccc1NC(=O)Nc1cccs1	66*	0	-84	-2	32	6
CC1=CC(C)(C)Nc2ccc(OC(=O)CN3C(=O)c4ccccc4C3=O)cc21	-10	0	64*	6	0	-25
Fc1ccc(-c2nnc3ccc(N4CCc5ccccc5C4)nn23)cc1	80*	0	-4	2	64	-4
CC(=O)n1c2c(c3ccccc31)OC(N)=C(C#N)C2c1cccc(Cl)c1Cl (stereo not drawn)	74*	0	21	2	27	6
CC(=O)c1ccc(Oc2ccc(C(C)=O)cc2)cc1	56*	0	5	-2	9	4
O=C(N/N=C/c1cc([N+](=O)[O-])ccc1O)C12CC3CC(CC(C3)C1)C2	-11	0	6	-3	-12	-8
Cc1ccc(NC(=O)C2=C(c3ccccc3)S(=O)(=O)CCS2(=O)=O)cc1	-78	0	6	2	-75*	11
